Experimental findings from PubChem BioAssay (EPA / NIEHS) are described below.

In general, AC50 refers to the midpoint of the concentration-response curve, whichever way the signal moves.

Values joined by “and” are separate entries in the source; they are usually repeats but may differ in a detail not shown here. Identical values can stand only once. Active and inactive are the calls of the source. Rule for the calls: active = hit-call score of the fitted dose curve at least 0.9, where 1 is the maximum; inactive = score below 0.9.

Read-out in the experiment: Interferon-gamma inducible Protein 10 (IP10), CXCL10 (gene 3627)
Kind of experiment: BSK_KF3CT_IP10: BioMAP Diversity Plus: KF3CT Assay for Interferon-gamma inducible Protein 10 (IP10) Biomarker Activity (AID 2283068). The following applies: primary human keratinocytes with fibroblasts; actives raise or lower the signal. The method, then:
BSK_KF3CT is a cell-based, multiplexed-readout assay that uses keratinocytes and foreskin fibroblasts, a human skin primary cell co-culture, with measurements taken at 24 hours after chemical dosing in a 96-well plate.BSK_KF3CT_IP10 is an assay component measured in the BSK_KF3CT assay. It measures IP-10 antibody related to regulation of gene expression using ELISA technology.Data from the assay component BSK_KF3CT_IP10 was analyzed into 1 assay endpoint. This assay endpoint, BSK_KF3CT_IP10, was analyzed with bidirectional fitting relative to DMSO as the negative control and baseline of activity. Using a type of binding reporter, gain or loss-of-signal activity can be used to understand changes in the signaling as they relate to the gene CXCL10. Furthermore, this assay endpoint can be referred to as a primary readout, because this assay has produced multiple assay endpoints where this one serves a signaling function. To generalize the intended target to other relatable targets, this assay endpoint is annotated to the cytokine intended target family, where the subfamily is chemotactic factor.
The levels of cell surface (or secreted, indicated by the prefix "s") biomarker endpoints were measured by ELISA. Overt cytotoxicity to cells in confluent adherent cultures (all systems other than the BT system) was assessed by measuring total protein levels using sulforhodamine B (SRB) staining in parallel cultures at the time of biomarker measurements, indicated as SRB endpoints. For proliferation assays for adherent cell types, individual cell types are cultured at sub-confluence and relative cell numbers quantified by SRB staining at time points optimized for each system (48 h: 3C and CASM3C systems; 72 h: BT and HDF3CGF systems; 96 h: SAg system). SRB was performed by staining cells with 0.1% SRB after fixation with 10% TCA and reading wells at 560 nm.Viability and proliferation of PBMC (T cells) was quantified by Alamar Blue reduction for the SAg and BT systems. For PBMC viability (referred to as PBMC Cytotoxicity within the assay endpoint names), cells were plated (75,000/well in a 96-well plate) and then chemical samples added for 1 h before addition of activators, SEB and TSST-1 (20 ng/mL final concentration each). Cells were incubated for 90 h. Then, Alamar Blue (20 uL/well) (Invitrogen, Cat DAL1100) was added for 6 h, and the plates were read with a fluorescence microplate reader at 546/580 nm (excitation/emission). For PBMC proliferation, cells were plated and activated as above but incubated for only 16 h prior to addition of Alamar Blue. Plates were read after 6 h.
Turning to `C=CC(=O)OCC(CO)(COC(=O)C=C)COC(=O)C=C`, the AC50 is 1.08 µM (active).
Turning to `O=C(O)C(F)(F)C(F)(F)C(F)(F)C(F)(F)C(F)(F)C(F)(F)C(F)(F)C(F)F`, the outcome was inactive.
Still for that read-out and setting: the same measure for `C=C(C)C(N)=O`: “inactive”; for `CC(=O)OC(C)(C)C1CC=C(C)CC1` (stereo not given): “inactive”.
`O=C(c1ccc(OCCN2CCCCC2)cc1)c1c(-c2ccc(O)cc2)sc2cc(O)ccc12`: the AC50 is 21 µM (active).
Take `CCn1cc(C(=O)O)c(=O)c2ccc(C)nc21`: the result was inactive.
On the same count and under the same terms, the same measure for `O=S(=O)(O)C(F)(F)C(F)(F)OC(F)(F)C(F)(F)F`: “inactive”; for `CCCO[Si](OCCC)(OCCC)OCCC`: “inactive”.
Regarding `O=C(O)C(F)(F)OC(F)(F)C(F)(F)OC(F)(F)C(F)(F)C(F)(F)C(F)(F)F`, the AC50 is 32.2 µM (active) and 30 µM (active).
For `CCCCCCCC1CCCC1=O` (stereo not given), the outcome was inactive.
The same measure, in the same setting: the same measure for `CC(C)(CO)CO`: “inactive”; for `C=C(C)C(=O)OCCC(F)(F)C(F)(F)C(F)(F)C(F)(F)C(F)(F)C(F)(F)C(F)(F)C(F)(F)F`: “inactive”.
As to `CC1(C)[C@H](C=C(Cl)Cl)[C@H]1C(=O)OCc1cccc(Oc2ccccc2)c1`, the outcome was inactive.
For `O=C1OC2(c3ccc(O)cc3Oc3cc(O)ccc32)c2ccccc21`, the outcome was inactive.
For `OCC(F)(OC(F)(F)C(F)(OC(F)(F)C(F)(F)C(F)(F)F)C(F)(F)F)C(F)(F)F` (stereo not given), the AC50 is 5.01 µM (active) and 4.55 µM (active).
On to `Nc1ccc(N)c([N+](=O)[O-])c1`, for which the result was inactive.
The same measure, in the same setting: the same measure for `CC=CC(=O)C1=C(C)C=CCC1(C)C`: “inactive”; for `CC(C)Cc1ccc(C(C)C(=O)O)cc1` (stereo not given): “inactive”.
On the same count and under the same terms, the same measure for `CC(=O)OCC=C(C)CCC=C(C)CCC=C(C)C`: “inactive”.
For the compound `C=C1CC/C=C(\C)CC[C@@H]2[C@@H]1CC2(C)C`, the AC50 is 25.2 µM (active).
Take `OCCN1CCOCC1`: the result was inactive.
In the case of `COC(=O)c1ccc(C(=O)OC)cc1`, the outcome was inactive.
Still for that read-out and setting: the same measure for `c1ccc2c(c1)-c1ccc3ccc4cccc5cc-2c1c3c45`: “inactive”; for `CC(C)CCCC(C)(C)O`: “inactive”; for `CC(=O)c1ccc(C)cc1`: “inactive”.
Same read-out and setting: the same measure for `CC(=O)CCC=C(C)CCC=C(C)C`: “inactive”; for `NC(=O)c1c(Cl)cccc1Cl`: “inactive”.
Same read-out and setting: the same measure for `C=C(F)C(=O)OC(C(F)(F)F)C(F)(F)F`: “inactive”.
Regarding `c1ccc(OCCOc2ccccc2)cc1`, the outcome was inactive.
With `CCCCOCCOCCO`, the outcome was inactive.
As to `CC/C(=C(\c1ccccc1)c1ccc(OCCN(C)C)cc1)c1ccccc1`, the AC50 is 10.1 µM (active) and 7.37 µM (active).
As to `CC1=CC(C)C(C=O)C(C)C1` (stereo not given) (tested in a mixture with another compound), the result was inactive.
Consider `O=S1(=O)CC(Cl)(Cl)C(Cl)(Cl)C1`, for which the half-maximal activity concentration (AC50) was 2.65 µM (active).
As to `C#C[C@]1(O)CC[C@H]2[C@@H]3CCc4cc(O)ccc4[C@H]3CC[C@@]21C`, the outcome was inactive.
On the same count and under the same terms, the same measure for `CCOC(=O)CCCCCCCCC(=O)OCC`: “inactive”; for `COc1ccccc1NC(=O)CC(C)=O`: “inactive”.
Take `CCCCCCCCCC(=O)OCC`: the result was inactive.
On to `CCC(=O)OCC=Cc1ccccc1`, for which the result was inactive.
Still for that read-out and setting: the same measure for `CCCCN(CCO)CCO`: “inactive”; for `CCCCCCCCCCCCS`: “inactive”.
